Reference: PubChem BioAssay
The source made the active and inactive calls.

Tests used:
[1] = tested on: Plasmodium falciparum Sir2 (PF13_0152, Sir2A); assay: Plasmodium falciparum Sir2A binding compounds – biochemical, small-molecule microarray, 635 nm fluorescence, primary screen (AID 1098); settings: fluorescence 635 nm, higher = more signal;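 note: score merges spot fluorescence intensity with its signal-to-noise ratio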
[2] = probe aDKK1 binding to arrayed compounds – biochemical, biotinylated probe, 635/667 nm fluorescence, primary screen (AID 1099); settings: small-molecule microarray, higher = more signal;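 note: score merges 667nm spot fluorescence with signal to noise across triplicate slides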
[3] = probe aCHRDL2 binding to arrayed compounds – biochemical, biotinylated probe, 635/667 nm fluorescence, primary screen (AID 1100); settings: small-molecule microarray, higher = more signal
[4] = change in splice reporter luminescence, either direction, cell-based, HEK293, spliceosome inhibition project, primary screen (AID 1101); settings: HEK293 splicing luciferase reporter, 24 h, higher = more signal, called active from +8 up or from −8 down;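 note: HEK293 cells carrying a splicing-competent luciferase reporter gene; test concentration not given here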
[5] = molecular target: Fibroblast growth factor 10 (Homo sapiens) (UniProt O15520); assay: compounds binding fibroblast growth factor 10 – biochemical, small-molecule microarray, 635 nm fluorescence, primary screen (AID 1102); settings: FGF10 binding, fluorescence 635 nm, higher = more signal
Fibroblast growth factor 10 (Homo sapiens), sequence (O15520 whole entry, looked up): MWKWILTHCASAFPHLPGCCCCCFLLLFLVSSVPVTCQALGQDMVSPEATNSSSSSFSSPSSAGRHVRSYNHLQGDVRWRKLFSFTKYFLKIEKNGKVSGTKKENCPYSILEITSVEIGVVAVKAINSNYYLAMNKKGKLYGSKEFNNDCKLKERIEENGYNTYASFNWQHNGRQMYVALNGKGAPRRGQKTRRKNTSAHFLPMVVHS

[6] = tested on: glycogen synthase kinase-3 (GSK3A per assay name; protocol says GSK3B); assay: compounds binding glycogen synthase kinase-3 – biochemical, small-molecule microarray, 635 nm fluorescence, GSK3A, primary screen (AID 1103); settings: fluorescence 635 nm, higher = more signal; note: the record names both GSK3A and GSK3B
[7] = molecular target: Epidermal growth factor receptor (Homo sapiens) (UniProt P00533); assay: compounds binding epidermal growth factor receptor – biochemical, small-molecule microarray, 635 nm fluorescence, primary screen (AID 1104); settings: EGFR binding, higher = more signal;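 note: score merges 667 nm emission intensity with spot signal to noise over triplicate slides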
Epidermal growth factor receptor (Homo sapiens), sequence (P00533 whole entry, looked up): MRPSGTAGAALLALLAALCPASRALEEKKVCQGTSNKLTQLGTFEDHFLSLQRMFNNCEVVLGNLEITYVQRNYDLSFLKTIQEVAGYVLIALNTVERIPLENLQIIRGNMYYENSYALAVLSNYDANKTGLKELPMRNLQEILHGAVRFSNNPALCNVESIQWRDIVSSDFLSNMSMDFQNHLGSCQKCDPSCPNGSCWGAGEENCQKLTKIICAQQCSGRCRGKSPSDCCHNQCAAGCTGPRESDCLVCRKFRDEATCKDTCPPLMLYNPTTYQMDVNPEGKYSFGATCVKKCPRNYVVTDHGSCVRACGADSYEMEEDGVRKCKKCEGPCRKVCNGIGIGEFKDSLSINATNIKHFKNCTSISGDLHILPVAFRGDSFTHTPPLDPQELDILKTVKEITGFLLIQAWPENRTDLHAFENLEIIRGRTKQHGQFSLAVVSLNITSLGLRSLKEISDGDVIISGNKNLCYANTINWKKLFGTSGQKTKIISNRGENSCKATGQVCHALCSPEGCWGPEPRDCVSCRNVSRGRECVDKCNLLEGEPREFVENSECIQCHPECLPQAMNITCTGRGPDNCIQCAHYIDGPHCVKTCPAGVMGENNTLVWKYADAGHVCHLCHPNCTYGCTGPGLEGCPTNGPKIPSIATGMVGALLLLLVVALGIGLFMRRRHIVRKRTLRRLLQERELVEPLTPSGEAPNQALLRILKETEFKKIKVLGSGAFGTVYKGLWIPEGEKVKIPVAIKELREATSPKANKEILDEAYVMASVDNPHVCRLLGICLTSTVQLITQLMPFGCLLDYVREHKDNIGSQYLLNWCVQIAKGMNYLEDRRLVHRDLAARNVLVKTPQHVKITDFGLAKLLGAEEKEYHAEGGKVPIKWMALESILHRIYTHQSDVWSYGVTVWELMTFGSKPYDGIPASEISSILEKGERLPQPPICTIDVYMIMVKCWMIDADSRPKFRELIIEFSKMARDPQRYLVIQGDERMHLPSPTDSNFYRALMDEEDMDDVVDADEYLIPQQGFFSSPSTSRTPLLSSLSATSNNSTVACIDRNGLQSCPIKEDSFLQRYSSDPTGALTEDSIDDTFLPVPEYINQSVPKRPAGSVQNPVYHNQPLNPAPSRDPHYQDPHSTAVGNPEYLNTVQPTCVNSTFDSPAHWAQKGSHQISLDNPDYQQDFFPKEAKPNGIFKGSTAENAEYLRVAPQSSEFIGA

[8] = molecular target: Follistatin-related protein 3 (Homo sapiens) (UniProt O95633); assay: compounds binding follistatin-related protein 3 – biochemical, small-molecule microarray, 635 nm fluorescence, primary screen (AID 1105); settings: FSTL3 binding, higher = more signal;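 note: score merges emission near 667 nm and signal to noise per printed spot across three slides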
Follistatin-related protein 3 (Homo sapiens), sequence (O95633 whole entry, looked up): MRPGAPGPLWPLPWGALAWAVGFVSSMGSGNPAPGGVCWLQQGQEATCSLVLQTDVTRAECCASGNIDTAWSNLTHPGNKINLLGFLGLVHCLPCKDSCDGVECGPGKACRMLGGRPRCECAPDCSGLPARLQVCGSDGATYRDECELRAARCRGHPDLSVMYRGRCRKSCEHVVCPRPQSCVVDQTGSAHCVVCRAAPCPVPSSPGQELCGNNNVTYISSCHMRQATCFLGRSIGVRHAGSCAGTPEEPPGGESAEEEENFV

[9] = molecular target: Dickkopf-related protein 1 (Homo sapiens) (UniProt O94907); assay: small molecules binding DKK1 protein – biochemical, small-molecule microarray, 635 nm fluorescence scan, primary screen (AID 1106); settings: higher = more signal;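 note: score merges emission near 667 nm with signal to noise over three replicate slides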
Dickkopf-related protein 1 (Homo sapiens), sequence (O94907 whole entry, looked up): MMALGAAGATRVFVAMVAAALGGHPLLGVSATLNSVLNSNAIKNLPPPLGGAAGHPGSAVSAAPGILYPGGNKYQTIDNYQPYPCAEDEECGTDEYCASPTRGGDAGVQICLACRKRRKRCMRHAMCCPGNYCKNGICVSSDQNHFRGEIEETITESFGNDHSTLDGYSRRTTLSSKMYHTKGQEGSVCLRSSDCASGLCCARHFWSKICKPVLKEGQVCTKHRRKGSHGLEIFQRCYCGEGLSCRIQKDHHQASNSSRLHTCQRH

[10] = tested on: Inhibin beta A chain (activin A); assay: small molecules binding activin A – biochemical, small-molecule microarray, 635 nm fluorescence scan, primary screen (AID 1107); settings: INHBA, higher = more signal;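 note: mouse activin A protein probed at 4.33 µg/mL on printed slides; score merges bound-protein fluorescence near 667 nm with spot signal-to-noise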
[11] = tested on: Human papillomavirus type 1a protein E7 (residues 44-93); assay: small molecules binding HPV E7 44-93 – biochemical, small-molecule microarray, residues 44-93, 635 nm fluorescence, primary screen (AID 1108); settings: fluorescence 635 nm, higher = more signal;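 note: E7 fragment applied at 1 µg/mL in TBST for 1 h at 4 C; score combines spot fluorescence with its signal to noise ratio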
[12] = hepatitis C replication reporter changes, two-sided – Huh7 cells, luciferase reporter, HCV replication inhibitor project, primary screen (AID 1109); settings: Huh7 HCV replicon luciferase reporter, 48 h; higher = more signal;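 note: huh7 hepatoma cells harbouring a luciferase neomycin HCV replicon reporter; luciferase luminescence as measure of HCV replicon replication; test concentration not given here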
[13] = molecular target: Left-right determination factor 2 (Homo sapiens) (UniProt O00292); assay: small molecules binding LEFTY2 protein – biochemical, small-molecule microarray, 635 nm fluorescence scan, primary screen (AID 1110); settings: higher = more signal
Left-right determination factor 2 (Homo sapiens), sequence (O00292 whole entry, looked up): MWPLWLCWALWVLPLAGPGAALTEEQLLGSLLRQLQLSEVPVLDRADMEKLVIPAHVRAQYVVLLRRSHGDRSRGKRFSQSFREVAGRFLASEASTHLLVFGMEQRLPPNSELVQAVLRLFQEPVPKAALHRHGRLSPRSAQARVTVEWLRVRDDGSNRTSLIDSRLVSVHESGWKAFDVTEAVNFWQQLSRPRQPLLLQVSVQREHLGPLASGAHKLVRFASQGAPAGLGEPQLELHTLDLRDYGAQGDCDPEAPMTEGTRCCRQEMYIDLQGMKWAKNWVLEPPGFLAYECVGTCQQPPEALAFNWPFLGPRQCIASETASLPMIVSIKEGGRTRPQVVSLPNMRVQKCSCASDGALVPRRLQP

[14] = molecular target: Calmodulin-1 (Homo sapiens) (UniProt P0DP23); assay: small molecules binding calmodulin-1 with EGTA – biochemical, small-molecule microarray, Cy5-labelled CALM1, profiling panel (AID 1111); settings: Cy5-CALM1 binding fluorescence, higher = more signal;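 note: labelled calmodulin applied in Tris saline Tween buffer holding calcium plus EGTA and DTT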
[15] = molecular target: Calmodulin-1 (Homo sapiens) (UniProt P0DP23); assay: small molecules binding Ca-loaded calmodulin-1 – biochemical, small-molecule microarray, Cy5-labelled CALM1, plus calcium, artefact control for SMM control-protein annotation, profiling panel (AID 1112); settings: Cy5-CALM1 binding fluorescence, higher = more signal;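 note: score merges spot fluorescence with signal to noise from triplicate slides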
[16] = probe aWnt5a binding to arrayed compounds – biochemical, biotinylated probe, 635/667 nm fluorescence, primary screen (AID 1113); settings: small-molecule microarray, higher = more signal;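 note: score merges 667 nm fluorescence intensity with signal-to-noise per printed feature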
[17] = probe aShh binding to arrayed compounds – biochemical, biotinylated probe, 635/667 nm fluorescence, primary screen (AID 1114); settings: small-molecule microarray, higher = more signal;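 note: probe is biotin-labelled aShh protein from a stem cell growth factor screen; measures binding of labelled protein to compounds printed on the slide; score merges feature fluorescence at 667 nm with signal-to-noise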
[18] = probe aNog binding to arrayed compounds – biochemical, biotinylated probe, 635/667 nm fluorescence, primary screen (AID 1115); settings: small-molecule microarray, higher = more signal;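 note: probe is biotinylated aNog protein used at 0.15 µg/mL for 1 h at 4 C; z-score combines 667 nm fluorescence of each spot with its signal to noise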
[19] = molecular target: Torsin-1A-interacting protein 1 (Homo sapiens) (UniProt Q5JTV8); assay: compound microarray binding of lysate hLAP1 – cell lysate, small-molecule microarray, COS7 lysate, 635/667 nm fluorescence, primary screen (AID 1116); settings: 635 nm fluorescence, higher = more signal
Torsin-1A-interacting protein 1 (Homo sapiens), sequence (Q5JTV8 whole entry, looked up): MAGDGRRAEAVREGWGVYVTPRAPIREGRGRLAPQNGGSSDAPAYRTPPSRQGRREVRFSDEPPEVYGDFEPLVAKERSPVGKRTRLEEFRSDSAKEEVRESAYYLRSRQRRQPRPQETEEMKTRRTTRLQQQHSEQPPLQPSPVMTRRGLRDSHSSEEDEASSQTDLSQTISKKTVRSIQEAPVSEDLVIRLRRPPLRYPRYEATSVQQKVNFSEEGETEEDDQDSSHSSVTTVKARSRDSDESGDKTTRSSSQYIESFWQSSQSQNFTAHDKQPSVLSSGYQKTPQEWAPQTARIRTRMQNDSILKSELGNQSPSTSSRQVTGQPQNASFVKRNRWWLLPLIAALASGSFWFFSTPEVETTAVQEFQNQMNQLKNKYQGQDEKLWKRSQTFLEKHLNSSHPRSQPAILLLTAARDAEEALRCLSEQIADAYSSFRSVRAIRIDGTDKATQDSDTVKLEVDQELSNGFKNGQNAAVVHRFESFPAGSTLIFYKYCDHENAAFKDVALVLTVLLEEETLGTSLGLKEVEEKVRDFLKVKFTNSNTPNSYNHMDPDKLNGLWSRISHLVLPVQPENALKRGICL

[20] = molecular target: Alpha-bungarotoxin (Bungarus multicinctus) (UniProt P60615); assay: compounds binding labelled alpha-BTX control protein – biochemical, small-molecule microarray, Alexa647 label, 635/667 nm fluorescence, artefact control for SMM control protein annotation, profiling panel (AID 1117); settings: alpha-BTX-A647 binding fluorescence, higher = more signal
Alpha-bungarotoxin (Bungarus multicinctus), sequence (P60615 whole entry, looked up): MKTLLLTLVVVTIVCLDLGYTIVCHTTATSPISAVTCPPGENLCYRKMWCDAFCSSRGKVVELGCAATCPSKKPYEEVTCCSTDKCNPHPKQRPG

Structure (SMILES)	composite z-score [1]	composite z-score [2]	composite z-score [3]	z-score [4]	composite z-score [5]	composite z-score [6]	composite z-score [7]	composite z-score [8]	composite z-score [9]	composite z-score [10]	composite z-score [11]	z-score [12]	composite z-score [13]	composite z-score [14]	composite z-score [15]	composite z-score [16]	composite z-score [17]	composite z-score [18]	composite z-score [19]	composite z-score [20]
Cc1cc2c(nc1C)CCCCN2CC(C)ON=C[C@@H](C)[C@H](OCc1ccccc1)C(C)C (stereo not given in full)	-0.504	-0.873	-0.122	-0.037 (inactive)	-1.92	-1.05	-1.85	-0.934	-0.969	0.911	-0.683	-3.07	-0.684	-1.4	-0.987	-0.224	-0.214	-0.415	-1.16	-0.916
CCOC(=O)NN=C1C[C@@H](O)[C@@H](O)[C@@H]2[C@@H]3C(=O)N([C@@H](C)c4ccccc4)C(=O)[C@@H]3CC[C@H]12	0.209	-0.0719	-0.183	-0.681 (inactive)	0.225	0.515	0.308	0.345	0.309	0.121	0.171	-0.789	0.0792	-0.258	-0.453	-0.124	-0.117	-0.287	2.53	-0.0914
CON=C(C)CCC(=O)OC[C@H]1O[C@H](c2ccccc2)C=C[C@@H]1Oc1ccc(OC)cc1	0.712	-0.174	-0.15	0.115 (inactive)	0.142	-0.496	0.213	0.189	0.474	0.854	-0.65	0.275	0.353	-0.515	-0.724	0.0257	-0.0769	-0.148	0.474	-0.0686
CCOC(=O)[C@H](Cc1ccccc1)NC(=O)CCC1CC(OC(=O)NCc2cccc3ccccc23)CC2(CCCC(COC(=O)NCc3ccccc3)O2)O1 (stereo not given in full)	0.388	-0.208	-0.285	-2.41 (inactive)	0.286	-0.231	0.173	0.689	0.223	0.103	0.836	-1.03	0.168	0.507	-0.607	-0.2	-0.145	-0.144	-0.0849	0.713
C#CCCCON=C1C[C@@H](O)[C@@H](O)[C@@H]2[C@@H]3C(=O)N(c4ccc(F)cc4F)C(=O)[C@@H]3CC[C@H]12	0.87	-0.177	-0.86	-1.35 (inactive)	0.947	0.678	0.403	0.432	0.978	-0.185	0.299	0.0534	0.358	-0.353	-0.693	-0.006	-0.0533	-0.21	-0.0188	0.239
COC(=O)[C@@H]1CC[C@H](C)[C@@H](c2ccc(C)cc2)N1C(=O)c1ccc(C=NOCC[C@@H]2C=C[C@H](OC(C)=O)[C@@H](COC(C)=O)O2)cc1	0.35	-0.33	-0.684	0.566 (inactive)	0.402	0.637	0.49	0.644	0.948	0.323	0.875	-0.852	0.465	-0.0548	-0.141	-0.0778	-0.0553	-0.37	1.41	0.646
O=C1CCCC=C1C(CCc1ccccc1)OC(=O)c1ccc(Br)cc1 (stereo not given)	-0.258	-0.0892	-0.442	-0.173 (inactive)	0.146	-0.61	0.362	0.283	0.422	0.608	-2.1	1.15	0.572	-1.11	-0.622	-0.124	-0.147	-0.348	-0.108	-0.334
C[C@H]1Cc2c(COc3ccccc3)nc3c(c2CO1)CN(CCOc1ccccc1)CC3	0.654	-0.133	-0.496	-0.34 (inactive)	1.03	1.15	0.5	1.29	0.538	0.298	1.14	-0.228	0.635	0.625	-0.255	-0.172	0.0144	-0.502	0.647	0.161
COC(=O)CC=C[C@@H](C)[C@@H](C=NO[C@@H]1O[C@H](COC(C)=O)[C@@H](OC(C)=O)[C@H](OC(C)=O)[C@H]1OC(C)=O)OC	-0.225	-0.194	-0.463	0.869 (inactive)	-0.481	-0.757	0.383	-0.4	-2.27	-2.01	-0.428	-1.57	0.499	-0.937	-1.48	-0.175	-0.309	-0.249	-0.461	-0.463
CC(C)CON=C1C[C@@H](O)[C@@H](O)[C@@H]2[C@@H]3C(=O)N(C[C@@H]4CCCO4)C(=O)[C@@H]3CC[C@@H]12	0.0599	0.52	0.0562	0.926 (inactive)	-0.231	-0.622	-0.151	-0.336	-0.554	-0.148	0.267	0.444	0.0128	-0.333	0.0901	-0.173	-0.123	-0.103	-0.419	0.678
O=C1[C@H]2[C@H]3[C@H](O)[C@H](O)CC(=NOC[C@@H](O)COCc4ccco4)[C@H]3CC[C@H]2C(=O)N1Cc1ccccc1	0.467	-0.49	-0.964	-0.907 (inactive)	0.378	0.0077	0.522	0.404	0.901	0.764	-1.01	-0.523	0.665	-0.684	-1.22	-0.18	-0.27	0.0444	-0.193	-0.309
